In the library only some 19% were active in any assay of this set; here they are far more common.
DT40 TDP1 CPT = DT40-hTDP1 cell growth loss with CPT; Potency, µM (top dose mostly 46.2 µM), without a hit: at the highest dose activity change, negative = growth inhibition, usual class: inhibitors; 420,000 tested, 12% active; chicken DT40 Tdp1-/-;hTDP1 cells + 20 nM CPT, ATP luminescence, 48 h; note: potency is the fitted concentration of half-maximal effect; nearly all actives have a fitted effect of over 55% in size
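Chicken DT40 Tdp1-/- cells stably complemented with human TDP1 were seeded at 400 cells/well in medium containing 20 nM camptothecin, exposed to pin-transferred compounds, and grown at 37 °C for at least 48 hr. Viability was read as ATP luminescence.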
HT1080NT lethal = kills 2HG-producing HT-1080-NT fibrosarcoma cells; HT-1080-NT fibrosarcoma viability, CellTiter-Glo ATP luminescence, 48 h; Potency, µM (doses to about 46.1 µM), for inactives: at the highest dose activity, negative = less viability, actives largely listed as cytotoxic; 360,000 tested, 1.6% active;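 note: NT is the 2HG producing partner of a matched IDH1 knockdown line; potency is the fitted concentration of half-maximal effect; 0% = DMSO-treated cells and -100% = media-only wells without cells; nearly all actives have a fitted effect of over 55% in size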
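Viability of the 2HG-overproducing fibrosarcoma line after 48 hours of compound exposure at 37 degrees C was determined by luminescence with CellTiter-Glo, and concentration-effect curves were then fitted and categorized.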
IL1B secr inh = blocks inflammasome-driven IL-1 beta release; activity change, % at 57.5 µM; AID 743279; THP-1 LPS/ATP IL-1B secretion, AlphaLISA, 16 h; stronger effect = lower value; 360,000 tested, 4.7% active; in the data active = activity change below about -50%; inconclusive = mostly about -30% to -49%
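THP-1 cells pretreated 1 hr with compounds (up to 57.5 uM final), then stimulated with LPS (250 ng/mL final) plus ATP (1.25 mM final); secreted IL-1B measured by AlphaLISA after 16 hr, decreased signal indicating inhibition.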
HT1080 IDH1KD tx = toxicity to HT-1080 IDH1 knockdown cells (counter line); HT-1080 IDH1 knockdown viability, ATP luminescence, 48 h; Potency, µM (titrated, usually from 46.1 µM), for inactives: at the highest dose activity, negative = toxicity, usual class: cytotoxic; 360,000 tested, 2% active; AID 686971;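 note: potency is the fitted concentration of half-maximal effect; 0% = DMSO wells and -100% = cell-free medium wells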
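Luminescent ATP read-out (CellTiter-Glo, 10 min at room temperature) after 48 h compound exposure at 37 °C gave viability of IDH1-knockdown HT-1080 cells. Activity was normalised to DMSO and cell-free wells, then fitted as concentration-response curves.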
TDP1 cell noCPT = qHTS for Inhibitors of human tyrosyl-DNA phosphodiesterase 1 (TDP1): qHTS in cells in absence of CPT | DT40 Tdp1-/- hTDP1 cells, no CPT, ATP luminescence, 48 h | Potency, µM (series often up to 46.2 µM), inactives show at the top dose activity change, negative = growth inhibition, actives largely listed as inhibitors | 420,000 tested, 15% active; note: potency is the fitted concentration of half-maximal effect; nearly all actives have a fitted effect of over 55% in size
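Growth kinetics read by CellTiter-Glo luminescence after ≥48 hr at 37 °C. Cells: DT40 Tdp1-/- stably carrying human TDP1, 400 per well, compound exposure in the absence of CPT (DMSO vehicle).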
* = called active by the depositor; ? = inconclusive; · = not tested or not shown; [ ] = dose if it differs, or a comment. Unless noted, calls come from the whole dose curve; as a rule, active = well fitted curve in the direction sought with a large enough effect; inconclusive = small, poorly fitted or top-dose-only effect, or another doubt; inactive = no such curve, though single readings can be large; an effect the other way counts as inactive or inconclusive. Unless noted, % is set by controls: 0 for no effect and ±100 for the full control effect.

SMILES | DT40 TDP1 CPT | HT1080NT lethal | IL1B secr inh | HT1080 IDH1KD tx | TDP1 cell noCPT
Cc1ccc(S(=O)(=O)N(C)C[C@@H]2OCCCC[C@H](C)Oc3ccc(NC(=O)Nc4ccc(F)cc4)cc3C(=O)N([C@H](C)CO)C[C@H]2C)cc1 | 13µM* | -20% | -29 | -26% | 7.3µM*
COc1ccc(CCNCC(O)COc2cccc(Br)c2)cc1 (centres undefined) | ? | ? | -59* | ? | ?
S=C(NCc1ccccc1)N1CCCCC1 | -3% | 13% | -19 | 0% | -13%
Clc1cccc(N2CCN(c3nnnn3-c3ccccc3)CC2)c1 | -13% | -10% | 13 | -11% | -3%
COc1ccc(C(=O)NCc2cc(C)nc3ccccc23)cc1 | ? | ? | 99 | ? | ?
Cc1cccc(-c2cnc(C(O)c3ccc(Cl)cc3C)[nH]2)c1 (centres undefined) | ? | ? | -8 | ? | 18µM*
CCN(CC)C(=O)C1CCCN(C(=O)c2cc(COc3ccc4ncccc4c3)on2)C1 (centres undefined) | 16µM* | -3% | -7 | -20% | 5.8µM*
Cc1nc(-c2ccc(F)cc2)c(CC(=O)N(C)CC(=O)Nc2ccc(Br)cc2C)s1 | ? | -6% | 0 | -9% | ?
CCCCOc1ccc(C(=O)OC2CC(C)N(C)CC2C)cc1 (centres undefined) | ? | ? | -54* | ? | 16µM*
COc1ccc(Cl)cc1NC(=O)C1CCCN(c2ncnc3onc(C)c23)C1 (centres undefined) | 18µM* | · | · | · | 23µM*
O=C(O)/C=C/C(=O)Nc1ccc(OC(F)(F)Cl)cc1 | 24% | 15% | -5 | 8% | -19%
Cc1c(C(=O)O)oc2c1-c1nn(Cc3ccc(Cl)cc3)cc1CC2 | 12% | · | · | · | -9%
Cc1ccc(CSc2nc3ccccc3c(=O)n2C)cc1 | ? | -23% | 54 | -14% | ?
Cc1cccc(C2NC(c3cccc(C)c3)C([N+](=O)[O-])C(C)(C)C2[N+](=O)[O-])c1 (centres undefined) | ? | 4% | -8 | 8% | 16µM*
COc1cc(NC(=S)NC(=O)c2c(OC)cccc2OC)ccc1NC(=O)c1cccs1 | 10µM* | -5% | 17 | -2% | 9.2µM*
CCCCCCCCC(c1nc2ccccc2[nH]1)N1CCN=C(c2ccccc2)C1=O (centres undefined) | ? | ? | -4 | ? | ?
O=c1c2cn(Cc3ccccc3)c3ccccc3c-2nn1Cc1ccc(F)cc1Cl | -7% | 3% | 2 | 14% | -8%
O=C(CCNS(=O)(=O)c1ccccc1)NNC(=O)c1cccc(Cl)c1 | -3% | 5%[9.24 µM] | -11 | 0% | -2%
CCCN1CCC(=O)N([C@H](CO)Cc2ccccc2)CC1 | 1% | 2% | -21 | -3% | -11%
Cc1oc2cc3oc(=O)c(CCC(=O)NCCCn4ccnc4)c(C)c3cc2c1C | ? | -4% | -52* | -6% | 23µM*
O=C(CN(c1ccc(Cl)c(C(F)(F)F)c1)S(=O)(=O)c1ccccc1)N1CCc2ccccc2C1 | ? | · | · | · | 16µM*
CCOc1ccc(CNC(=O)c2cc3ccccn3n2)cc1 | -28% | · | · | · | -14%
COc1ccc(NC(=O)c2cc(-c3cc(Cl)ccc3OC)n[nH]2)cc1OC | 21µM* | ? | -65* | ? | ?
CNC(=S)N1N=C(c2ccc(OC)cc2)CC1c1ccc(Cl)cc1Cl (centres undefined) | -27% | 3% | -24 | 8% | -26%
COc1ccccc1-c1ccnc(-n2ncc(C(=O)NC3CCCN(Cc4ccccc4)C3)c2C)n1 (centres undefined) | 10%[9.04 µM] | · | · | · | -28%
SMILES | DT40 TDP1 CPT | HT1080NT lethal | IL1B secr inh | HT1080 IDH1KD tx | TDP1 cell noCPT
COc1ccc(Cl)cc1-c1cc(C(=O)Nc2ccc(F)cc2)[nH]n1 | ? | -20% | 0 | -18% | -10%
CCOC(=O)C(C(=O)OCC)C(C)C#CCN1CCCCC1 (centres undefined) | -20% | 11% | 4 | 4% | -26%
CC1(C)OC(=O)C2=C(C[C@@H](CCc3ccccc3)O[C@@H]2c2ccc(F)cc2)O1 | ? | -6% | 23 | -6% | 16µM*
CCc1ccc(CN(C)C(C)C(=O)NCc2ccccc2)cc1 (centres undefined) | ? | -3% | -1 | -3% | 7.3µM*
Cc1[nH][nH]c(=O)c1C(c1c(C)[nH][nH]c1=O)c1cn(Cc2cccc3ccccc23)c2ccccc12 | 8.2µM* | ? | -4 | ? | 7.3µM*
COc1cc(OC)nc(Oc2ccccc2C(=O)Oc2ccc(Cl)cc2)n1 | ? | -5% | 3 | -19% | 16µM*
CCOC(=O)C1CCN(S(=O)(=O)c2ccc3c(c2)NC(=O)CS3)CC1 | -9% | 1% | 23 | -7% | -2%
CCOCCn1c(SCc2ccc(F)cc2)nc2c1c(=O)[nH]c(=O)n2C | ? | 0% | 39 | -2% | ?
O=C(Nc1nc2n(n1)C(c1ccc(F)cc1)C=C(c1ccccc1)N2)c1ccco1 (centres undefined) | 16µM* | · | · | · | 23µM*
COC(=O)CCC(=O)NC1CC(C)(C)Cc2c1cnn2-c1ccc(F)cc1 (centres undefined) | 0.58µM* | -6% | 26 | -6% | ?
CCN(CC)C(=O)CSc1nc2cc3c(cc2c(=O)n1CCCCCC(=O)NCCc1ccc(OC)c(OC)c1)OCO3 | 15µM* | · | · | · | 15µM*
COc1cccc(CNC(=O)c2cccc(Br)c2)c1 | ? | 1% | 4 | 11% | ?
Cc1cc(F)ccc1C(O)c1ncc(-c2ccc(Cl)cc2)[nH]1 (centres undefined) | 1% | -20% | 0 | -23% | ?
COc1cccc(NS(=O)(=O)c2ccc3c(c2)CCN3C(C)=O)c1 | 7.3µM* | -12% | 15 | -17% | 7.3µM*
Cc1c(C#N)c(SCC(N)=O)nc2c1CCCC2 | -2% | -6% | 34 | -1% | -7%
COc1c[nH]n(C2CCCCC2)c(=O)c1=O | ? | ? | -16 | ? | -20%
Cc1ccc(C(=O)NC(=S)NNC(=O)c2ccccc2)cc1 | ? | -19% | 46 | -25% | ?
CN=C1c2c(-c3ccccc3)c3cc(OC)ccc3n2CCN1C | 23µM* | -28% | ? | ? | 18µM*
